Laboratory results reported in PubChem BioAssay (NCI).
Compounds without any hit were thinned out: in the full panel of roughly 83,000, 20% have a hit.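 How to read the values: 0–100, growth inhibition (40 = 60% inhibited); 0, no net growth; -100 to 0, cell death (-40 = 40% of starting cells died; -100 = all dead).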 The source made the active and inactive calls. Rule for the calls: active = growth percent below 10; inactive = the rest.

How the values were obtained:
Assay in all cases: NCI-60 one-dose screen, 48 h (100 = growth as untreated, 0 = no growth, -100 = all killed)
Details in all cases: 10 µM unless noted
SR leukemia = tested on: SR leukemia
RPMI-8226 leukemia = tested on: RPMI-8226 leukemia
OVCAR-8 ovarian = tested on: OVCAR-8 ovarian
OVCAR-5 ovarian = tested on: OVCAR-5 ovarian
OVCAR-4 ovarian = tested on: OVCAR-4 ovarian
SK-OV-3 ovarian = tested on: SK-OV-3 ovarian
OVCAR-3 ovarian = tested on: OVCAR-3 ovarian
HS 578T breast = tested on: HS 578T breast
NCI/ADR-RES ovarian = tested on: NCI/ADR-RES ovarian
IGROV1 ovarian = tested on: IGROV1 ovarian

Measured: growth

C#CCOc1ccc2ncnc(Nc3ccc(NC(=O)CCl)cc3)c2c1
inactive: OVCAR-5 ovarian 30.5% | SK-OV-3 ovarian 22.4% | HS 578T breast 27.6%
active: SR leukemia -7.69% | RPMI-8226 leukemia -16.7% | OVCAR-8 ovarian 2.5% | OVCAR-4 ovarian -17.5% | OVCAR-3 ovarian -38.6% | NCI/ADR-RES ovarian 7.93%

COc1ccc2cc(-c3ccc(NC(C)=O)c(=O)o3)ccc2c1
inactive: SR leukemia 88.2% | RPMI-8226 leukemia 96.3% | OVCAR-8 ovarian 97.1% | OVCAR-5 ovarian 95% | OVCAR-4 ovarian 101% | SK-OV-3 ovarian 94.6% | OVCAR-3 ovarian 101% | HS 578T breast 93.8% | NCI/ADR-RES ovarian 103%

O=C(Cn1c(=O)sc2ccccc21)NNS(=O)(=O)c1ccccc1[N+](=O)[O-]
inactive: SR leukemia 96% | RPMI-8226 leukemia 98.4% | OVCAR-8 ovarian 99.4% | OVCAR-5 ovarian 100% | OVCAR-4 ovarian 117% | SK-OV-3 ovarian 103% | OVCAR-3 ovarian 99.3% | HS 578T breast 103% | NCI/ADR-RES ovarian 103%

COc1ccc(-c2csc(N(C(=O)N3CCN(c4cc5c(cc4F)c(=O)c(C(=O)O)cn5C4CC4)CC3)c3ccccc3)n2)cc1
inactive: SR leukemia 10.4% | RPMI-8226 leukemia 16% | OVCAR-8 ovarian 15.5% | OVCAR-5 ovarian 12.8% | OVCAR-4 ovarian 33.3% | SK-OV-3 ovarian 21.8% | IGROV1 ovarian 17.1% | HS 578T breast 40.3% | NCI/ADR-RES ovarian 11.8%
active: OVCAR-3 ovarian 8.09%

O=C(/C=C/c1cccs1)c1ccc(Cl)nc1
inactive: SR leukemia 82.5% | OVCAR-8 ovarian 99.3% | OVCAR-5 ovarian 103% | OVCAR-4 ovarian 104% | SK-OV-3 ovarian 95.7% | OVCAR-3 ovarian 116% | HS 578T breast 105% | NCI/ADR-RES ovarian 108%
active: RPMI-8226 leukemia 4.19%

Cc1ccc2c3c(c(=O)[nH]c2c1)C1(C(C#N)=C(N)O3)c2cc(Br)ccc2-c2ccc(Br)cc21
inactive: SR leukemia 22.2% | RPMI-8226 leukemia 14.8% | OVCAR-5 ovarian 18.3% | SK-OV-3 ovarian 47.7% | NCI/ADR-RES ovarian 54.1%
active: OVCAR-8 ovarian 0.183% | OVCAR-4 ovarian -50% | IGROV1 ovarian -13.2% | OVCAR-3 ovarian -40.1% | HS 578T breast -5.5%

O=C(O)CCCN1C(=O)/C(=C/C(Cl)=C/c2ccccc2)SC1=S
inactive: SR leukemia 13% | OVCAR-8 ovarian 19.1% | OVCAR-5 ovarian 59% | OVCAR-4 ovarian 46.8% | SK-OV-3 ovarian 110% | OVCAR-3 ovarian 13.6% | HS 578T breast 31.6%
active: RPMI-8226 leukemia -13.1%

CCN1CCN(Cc2cn(CC(=O)Nc3ccc4c(ccn4Cc4ccccc4)c3)nn2)CC1
inactive: SR leukemia 63.5% | RPMI-8226 leukemia 85% | OVCAR-8 ovarian 99.7% | OVCAR-5 ovarian 113% | OVCAR-4 ovarian 97.4% | SK-OV-3 ovarian 92.7% | OVCAR-3 ovarian 102% | HS 578T breast 100% | NCI/ADR-RES ovarian 108%

CC1(C)c2[nH]c3ccccc3c2C[C@]2(C)[C@H]3CC=C4[C@@H]5C[C@@](C)(C(N)=O)CC[C@]5(C)CC[C@@]4(C)[C@]3(C)CC[C@@H]12
inactive: SR leukemia 34.3% | RPMI-8226 leukemia 38.3% | OVCAR-8 ovarian 50.8% | OVCAR-5 ovarian 102% | OVCAR-4 ovarian 32.4% | SK-OV-3 ovarian 70.1% | IGROV1 ovarian 74.4% | OVCAR-3 ovarian 58.3% | HS 578T breast 91.5% | NCI/ADR-RES ovarian 67.5%

C=C(CNCCc1ccc(O)cc1)[C@@H]1CC[C@]2(CO)CC[C@]3(C)[C@H](CC[C@@H]4[C@@]5(C)CCC(NCCO)C(C)(C)[C@@H]5CC[C@]43C)[C@@H]12 (stereo not given in full)
active: SR leukemia -42.3% | RPMI-8226 leukemia -45.9% | OVCAR-8 ovarian -49.7% | OVCAR-5 ovarian 4.67% | OVCAR-4 ovarian -15.9% | IGROV1 ovarian -37.1% | OVCAR-3 ovarian -41.7% | HS 578T breast -61.1%
inactive: SK-OV-3 ovarian 86.4% | NCI/ADR-RES ovarian 53.8%

COc1ccc(C(=O)C2C(c3ccc(OC)cc3)CN(C)C23C(=O)Nc2ccccc23)cc1 (stereo not given)
inactive: SR leukemia 98% | RPMI-8226 leukemia 88.6% | OVCAR-8 ovarian 95.5% | OVCAR-5 ovarian 88.6% | OVCAR-4 ovarian 83.6% | SK-OV-3 ovarian 91.4% | IGROV1 ovarian 80.8% | OVCAR-3 ovarian 97.8% | HS 578T breast 93.2% | NCI/ADR-RES ovarian 76.7%

CCN(CC)CCSc1nc(-c2ccccc2)c(C#N)c(=O)[nH]1
inactive: SR leukemia 92.3% | RPMI-8226 leukemia 119% | OVCAR-8 ovarian 111% | OVCAR-5 ovarian 108% | OVCAR-4 ovarian 154% | SK-OV-3 ovarian 90.8% | IGROV1 ovarian 117% | OVCAR-3 ovarian 116% | HS 578T breast 63.5% | NCI/ADR-RES ovarian 58%

O=C(CCCCC1CCSS1)Nc1ncnc2n[nH]c(-c3ccc(Oc4ccccc4)cc3)c12 (stereo not given)
inactive: SR leukemia 32.9% | RPMI-8226 leukemia 85.4% | OVCAR-8 ovarian 100% | OVCAR-5 ovarian 101% | OVCAR-4 ovarian 108% | SK-OV-3 ovarian 123% | OVCAR-3 ovarian 116% | HS 578T breast 117% | NCI/ADR-RES ovarian 89%

O=C1Nc2ccccc2[C@]12CC(c1ccccc1)=NN2
inactive: SR leukemia 21.6% | RPMI-8226 leukemia 39% | OVCAR-8 ovarian 65.8% | OVCAR-5 ovarian 61.7% | OVCAR-4 ovarian 84.5% | SK-OV-3 ovarian 57.1% | OVCAR-3 ovarian 27.7% | HS 578T breast 58.4% | NCI/ADR-RES ovarian 44.9%

CN1C(=O)/C(=C/c2cn(-c3ccccc3)nc2-c2ccccc2)SC1=S
inactive: SR leukemia 109% | RPMI-8226 leukemia 108% | OVCAR-8 ovarian 105% | OVCAR-5 ovarian 106% | OVCAR-4 ovarian 106% | SK-OV-3 ovarian 109% | OVCAR-3 ovarian 121% | HS 578T breast 100% | NCI/ADR-RES ovarian 98.1%

CCCCCCCCCCCCCCCCCCOc1ccccc1CC(=O)OCC[N+]1(C)CCCC1
inactive: SR leukemia 17.8% | RPMI-8226 leukemia 21.6% | OVCAR-8 ovarian 11.9% | OVCAR-5 ovarian 37.3% | OVCAR-4 ovarian 27.9% | SK-OV-3 ovarian 94.1% | OVCAR-3 ovarian 22.3% | HS 578T breast 30.3% | NCI/ADR-RES ovarian 82.3%

Fc1ccc(-c2nn(-c3ccccc3)cc2-c2nc3ccccc3o2)cc1
inactive: SR leukemia 43.6% | RPMI-8226 leukemia 48.2% | OVCAR-8 ovarian 58.8% | OVCAR-5 ovarian 122% | OVCAR-4 ovarian 78.1% | SK-OV-3 ovarian 120% | OVCAR-3 ovarian 45.1% | HS 578T breast 82% | NCI/ADR-RES ovarian 46.9%

Cn1cc(-c2csc(-c3ccc(Cl)cc3)n2)c2cccnc21
active: SR leukemia 0.516% [100 µM] | RPMI-8226 leukemia -24.4% [100 µM] | OVCAR-5 ovarian -49.3% [100 µM] | OVCAR-4 ovarian -28.1% [100 µM] | SK-OV-3 ovarian -57.1% [100 µM] | IGROV1 ovarian -21.5% [100 µM] | OVCAR-3 ovarian -75.7% [100 µM] | HS 578T breast 9.04% [100 µM] | NCI/ADR-RES ovarian -35.5% [100 µM]
inactive: OVCAR-8 ovarian 13.5% [100 µM]

O=C1/C(=C/c2ccc(Cl)cc2)COc2ccc(O)c(O)c21
active: RPMI-8226 leukemia 1.87% | OVCAR-8 ovarian 4.8% | OVCAR-5 ovarian -22.9% | OVCAR-3 ovarian -27.2% | NCI/ADR-RES ovarian 3.66%
inactive: SR leukemia 15% | OVCAR-4 ovarian 27.6% | SK-OV-3 ovarian 65.7% | HS 578T breast 20.4%

N#Cc1c(NC(=O)c2ccccc2)sc2c1CCC(=O)C2
active: SR leukemia 7.72% | RPMI-8226 leukemia -2.69% | OVCAR-4 ovarian -64.9% | OVCAR-3 ovarian -4.44% | NCI/ADR-RES ovarian 5.57%
inactive: OVCAR-8 ovarian 14.5% | OVCAR-5 ovarian 22.1% | SK-OV-3 ovarian 64.7% | HS 578T breast 23.3%

O=C(Nc1nn(-c2ccc(Cl)cc2Cl)nc1-c1ccccc1)c1ccccc1
inactive: SR leukemia 46% | RPMI-8226 leukemia 75.7% | OVCAR-8 ovarian 103% | OVCAR-5 ovarian 92% | OVCAR-4 ovarian 106% | SK-OV-3 ovarian 117% | IGROV1 ovarian 95% | OVCAR-3 ovarian 90.7% | HS 578T breast 105% | NCI/ADR-RES ovarian 106%

Cc1ccc(/C=N/Nc2nc(Nc3ccccc3)nc(-n3nc(C)cc3C)n2)cc1
inactive: SR leukemia 36.2% | RPMI-8226 leukemia 32.9% | OVCAR-8 ovarian 21.6% | OVCAR-5 ovarian 59.5% | OVCAR-4 ovarian 27.6% | SK-OV-3 ovarian 69.3% | OVCAR-3 ovarian 14.3% | HS 578T breast 78.9% | NCI/ADR-RES ovarian 13.1%

c1ccc(C2=NN[C@H](c3cn(-c4ccccc4)nc3-c3ccccc3)C2)cc1
active: SK-OV-3 ovarian -1.38% | OVCAR-3 ovarian 2.11% | HS 578T breast -7.83%
inactive: SR leukemia 90.9% | RPMI-8226 leukemia 86.7% | OVCAR-8 ovarian 35.6% | OVCAR-5 ovarian 83.6% | OVCAR-4 ovarian 14.8% | NCI/ADR-RES ovarian 48.9%

CCOC(=O)C1=NN(c2ccccc2)C(=O)/C1=C\N1C(=O)CC(=O)NC1=S
inactive: SR leukemia 92.6% | RPMI-8226 leukemia 93.1% | OVCAR-8 ovarian 100% | OVCAR-5 ovarian 104% | OVCAR-4 ovarian 52.7% | SK-OV-3 ovarian 97.5% | OVCAR-3 ovarian 101% | HS 578T breast 102% | NCI/ADR-RES ovarian 95.9%

COc1ccc(C(=O)Nc2ncc(Cc3cccc(Cl)c3)s2)cc1OC
active: OVCAR-3 ovarian 7.51%
inactive: SR leukemia 17% | RPMI-8226 leukemia 21.3% | OVCAR-8 ovarian 35.6% | OVCAR-5 ovarian 49.3% | OVCAR-4 ovarian 60.2% | IGROV1 ovarian 40.2% | HS 578T breast 30.9%

COC(=O)/C(CCC=C(C)C)=C1\[C@@H](OC(C)=O)C[C@@]2(C)[C@H]1C[C@@H](O)[C@H]1[C@@]3(C)CC[C@H](NCCN)[C@@H](C)[C@@H]3CC[C@@]12C
active: SR leukemia -17.8%
inactive: RPMI-8226 leukemia 70% | OVCAR-8 ovarian 86.3% | OVCAR-5 ovarian 104% | OVCAR-4 ovarian 90.2% | IGROV1 ovarian 86.6% | OVCAR-3 ovarian 83.8% | HS 578T breast 77.9% | NCI/ADR-RES ovarian 93.4%
